Compounds with a hit are over-represented: about 8.2% of the library has one in this group of screens.
SW480 rerep: A quantitative high throughput screen for small molecules that induce DNA re-replication in SW480 colon adenocarcinoma cells | Potency, µM (doses to about 46.1 µM), for the others: at the top dose re-replication activation, hits mostly activators | 1.8% of 340,000 active | SW480 DNA re-replication, Hoechst DNA content imaging, 48 h; also: % of control where 0% means no effect; nearly all actives have a fitted effect of over 55% in size
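Quantitative HTS format with DMSO vehicle controls; 48 hr drug incubation at 37 C, then 40 min Hoechst staining and scanning imager measurement at 405 nm excitation.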
ELG1 repair inh: qHTS screen for small molecules that inhibit ELG1-dependent DNA repair in human embryonic kidney (HEK293T) cells expressing luciferase-tagged ELG1. HEK293T ELG1-luciferase reporter, luminescence, 16 h; DNA damage induced by 5-fluorouridine. Potency, µM (titrated, usually from 46.1 µM), for the others: top-dose activity change, negative = inhibition, most hits filed as inhibitors. AID 504467, 2011. 2.3% of 330,000 active; also: % is scaled to controls: 0 for no effect and ±100 for the full control effect; nearly all actives have a fitted effect of over 55% in size
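Quantitative HTS, concentration-response format. 2,000 cells/well co-treated with 5-fluorouridine and compound, 16 hr in 5% CO2 at 37 °C; ONE-Glo luminescence read after 30 min.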
KB-V1 cytotox: qHTS assay for MDR1-selective chemotherapeutics: Primary screen using the drug-selected MDR subline cells KB-V1 | KB-V1 MDR cells viability, CellTiter-Glo, 72 h | Potency, µM (titrated, usually from 46.1 µM), hits mostly cytotoxic | 3.4% of 400,000 active; also: % is scaled to controls: 0 for no effect and ±100 for the full control effect; nearly all actives have a fitted effect of over 60% in size
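KB-V1 MDR subline cells in DMEM (phenol-red free, 10% FBS) exposed to compounds in qHTS concentration series for 72 h at 37 degrees C. Viability read by CellTiter-Glo luminescence; concentration-effect curves fitted after normalization and correction.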
MCF10A rerep: A quantitative high throughput screen for small molecules that induce DNA re-replication in MCF 10a normal breast cells | 2.9% of 350,000 active | MCF 10A DNA re-replication, Hoechst nuclear intensity, 48 h | AID 624296, 2012 | Potency, µM (series often up to 46.1 µM), inactives show at the top dose activity, positive = re-replication, hits mostly activators; also: % of control where 0% means no effect; nearly all actives have a fitted effect of over 50% in size
KB-3-1 cytotox: qHTS assay for MDR1-selective chemotherapeutics: Primary screen using the parental adenocarcinoma cell KB-3-1 | Potency, µM (top dose mostly 46.1 µM), hits mostly cytotoxic | KB-3-1 viability, CellTiter-Glo ATP luminescence, 72 h | AID 1347075, 2019 | 1.4% of 400,000 active; also: % is scaled to controls: 0 for no effect and ±100 for the full control effect; nearly all actives have a fitted effect of over 60% in size
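Parental KB-3-1 viability, qHTS format: 72 h compound exposure, 37 °C; CellTiter-Glo; media-only wells and DMSO plates as controls; concentration-effect fits on corrected data.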
The depositor's hits bear a star; i = inactive; u = inconclusive; x = no result shown; ! = a repeat was not active; [ ] = another dose, or the depositor's remark. Calls follow the shape of the dose curve; as a rule, active = well fitted curve in the direction sought with a large enough effect; inconclusive = small, poorly fitted or top-dose-only effect, or another doubt; inactive = no such curve, though single readings can be large; an effect the other way counts as inactive or inconclusive. Potency is read from the fitted curve at half-maximal effect.

SMILES	SW480 rerep	ELG1 repair inh	KB-V1 cytotox	MCF10A rerep	KB-3-1 cytotox
O=C(CSc1nnnn1-c1cccc(F)c1)NC1CCCCC1	-7%	1%	18µM*	-3%	i
C(=C\c1ccccc1)/CN1CCN(C(c2ccccc2)c2nnnn2C2CCCCC2)CC1 (stereo not drawn)	x	x	u	x	i
CC1CCN(c2nc3c(c(=O)[nH]c(=O)n3C)n2CC(C)CSc2nnnn2-c2ccccc2)CC1 (stereo not drawn)	-1%	u	3.7µM*	1%	i
CCC/C(C#Cc1ccc(N(C)C)cc1)=C1/c2ccccc2C(=O)N1c1ccccc1	u	u	i	u	i
COc1cccc(C(=O)N/N=c2\sc3ccccc3n2C)c1	x	u	u	3%	i
CCN(CC)C(=O)Cn1c(=O)n(-c2ccc(C)c(C)c2)c(=O)c2c3c(sc21)CCCCC3	x	x	i	x	i
Cc1nc(N/N=C/c2cccc([N+](=O)[O-])c2)cc(N2CCCCC2)n1	x	x	i	x	i
Cc1ccn2c(NCc3ccccc3)c(-c3cccc(SC4CCCCC4)c3)nc2c1	-10%	u	21µM*!	21µM*	u
Cc1ccc(S(=O)(=O)N2CCN(c3nc(C)nc4sc5c(c34)CCC(C)C5)CC2)cc1 (stereo not drawn)	x	20%	x	x	x
COCCn1c(=O)[nH]c2cc(C(=O)N3CCN(c4ccc(Cl)cc4)CC3)ccc2c1=O	-5%	18µM*	u	u	15µM*!
Cc1ccc(OCCCSc2nc(-c3ccc(C(C)(C)C)cc3)nc3cc(=O)[nH]n23)cc1C	x	x	i	x	i
CCCCNC(=O)CCn1c(=O)c2ccccc2n(Cc2ccc(Cl)cc2)c1=O	u	u	15µM*	-7%	i
CCCCCCc1cc2cc(C(=O)NCc3ccccc3)c(=N)oc2cc1O	u	0%	i	7.3µM*	i
NC(=O)c1ccccc1NC(=O)c1ccccc1Cl	3%	15%	i	9%	i
COc1ccc(N(CC(=O)N2CCc3ccccc3C2)S(C)(=O)=O)cc1Cl	7%	-4%	i	4%	i
Cc1csc(NC(=O)CCc2ccc(S(=O)(=O)N3CCOCC3)cc2)n1	21%	-24%	23µM*	u	i
O=C(/C=C/c1ccccc1Cl)Nc1ccccc1	-5%	u	i	4%	i
O=C(CCc1nnc2n(Cc3ccc(F)cc3)c(=O)c3ccccc3n12)N1CCN(c2ccccn2)CC1	0%	15µM*	i	2%	i
COc1ccccc1C(c1c(N)n(C)c(=O)n(C)c1=O)C(C)[N+](=O)[O-] (stereo not drawn)	5%	u	i	u	i
COc1ccccc1C(=O)COC(=O)c1nc(Cl)ccc1Cl	-58%	8%	u	-2%	i
Cc1ccc2nc3c(cc(C#N)c(=O)n3-c3nnc(SCc4ccccc4Cl)s3)c(=O)n2c1	x	x	i	x	i
Cc1cc(N2CCOCC2)ccc1/C=C1\NC(=O)N(Cc2ccccc2F)C1=O	7%	-15%	u	5.2µM*	i
COC(=O)c1c(NC(=O)Cc2coc3cc(C)cc(C)c23)sc2c1CCC2	x	x	i	x	i
NCC1CCN(c2nc3ccccc3c3c2CCCC3)CC1	u	x	15µM*	u	23µM*
Cc1[nH]nc2oc(=O)c(CCO)c(C)c12	16µM*	10%	i	u	i
SMILES	SW480 rerep	ELG1 repair inh	KB-V1 cytotox	MCF10A rerep	KB-3-1 cytotox
O=S(=O)(Nc1nc2ccccc2nc1Cl)c1ccccc1C(F)(F)F	0%	u	i	17%	i
Cc1ncoc1C(=O)Nc1ccc2c(c1)OCCO2	-5%	u	i	-8%	u
Cc1ccc(S(=O)(=O)N2CCN(C(C)C(=O)Nc3ccccc3-c3ccccc3)CC2)cc1 (stereo not drawn)	-30%	-9%	3.7µM*	4%	i
Cc1cc(C)c2cc(CN(CC3CCCO3)C(=S)NCc3ccco3)c(=O)[nH]c2c1 (stereo not drawn)	2%	u	u	8%	i
O=C(Nc1cccc(Cl)c1)c1ccc(NCC2CCCO2)c([N+](=O)[O-])c1 (stereo not drawn)	-89%	u	i	19%	i
CCN1CCN(c2ccc(NC(=O)COc3ccccc3Cl)cc2)CC1	-5%	-10%	i	u	i
Cc1ccc(C2C(C#N)=C(N)Oc3cc(N)ccc32)cc1 (stereo not drawn)	6%	-16%	i	u	i
COc1cc2[nH]c(=O)n3nc(-c4ccccc4)nc3c2cc1OC	-1%	21µM*	i	-1%	i
O=c1c2c(-c3ccccc3)csc2nc2c3ccccc3c(NCCN3CCOCC3)nn12	u	8%	21µM*	9.2µM*	i
O=C1OC(C(=O)O)Cc2ccccc21 (stereo not drawn)	u	4%	i	18µM*	i
O=C(C1=C[C@H](c2ccccc2)C[C@H](OCc2ccc(CO)cc2)O1)N1CCN(Cc2ccccc2)CC1	-17%[9.22 µM]	u	i	u	i
Cc1ccc(S(=O)(=O)c2nc(Cc3ccccc3)oc2N2CCOCC2)cc1	-1%	20%	i	-3%	i
CC(=O)c1ccc(NC(=O)Cn2cc(S(=O)(=O)Cc3cccc(Cl)c3)c3ccccc32)cc1	x	x	i	x	i
CCOC(=O)c1[nH]c(C)c(CCC(=O)NCc2ccc(C)cc2)c1C	x	x	i	x	i
Clc1ccc(CN2CCCCCC2)cc1	-3%	-7%	i	8%	i
NC(=O)C1CCN(Cc2nc3ccccc3c(=O)[nH]2)CC1	-2%	-3%	i	425%[0.0737 µM]	i
COc1ccc(O)c(C(=O)CC(=O)c2ccncc2)c1	-19%	x	9.2µM*	-8%	i
CCn1cc(C(=O)N(C)c2ccc(OC)cc2OC)c2cc(OC)c(OC)cc2c1=O	-4%	15µM*	i	-2%	i
O=C(C1=C[C@@H](c2csc3ccccc23)C[C@@H](OCc2ccc(CO)cc2)O1)N1CCN(Cc2ccccc2)CC1	-2%	u	u	9%	i
